Screens as filed in PubChem.
Shown are actives, neighbours in structure and some others; about 4.2% of the full set was active somewhere.
V-ATPase pHluor = regulators of yeast V-ATPase proton transport. S. cerevisiae, pHLuorin cytosolic pH fluorescence. response, % at 10 µM. 0.37% of 350,000 active. AID 504577; in the data active = response mostly above about 7.3%, no sharp cut-off; inactive = mostly below about 5.4%; note: actives read high
tim10-1 inh = tim10-1 yeast growth inhibition; S. cerevisiae tim10-1 ts strain growth, BacTiter-Glo, 24 h; inhibition, % at 20 µM; 2.2% of 330,000 active;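 active = inhibition of at least 40%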;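 note: mutant grown at 25 °C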
tim23-1 inh = tim23-1 yeast growth inhibition; S. cerevisiae tim23-1 growth, BacTiter-Glo luminescence, 24 h; inhibition, % at 20 µM; 1.3% of 330,000 active; AID 463212;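 active = growth inhibition of the mutant yeast at or above 50%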;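 note: temperature-sensitive mutant grown at 25 °C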
NALP1 yeast inh = blocks the NALP1 inflammasome reconstituted in yeast | 0.61% of 280,000 active | inhibition, % at 10 µM | S. cerevisiae NALP1/ASC/caspase-1 growth, X-gal OD620, 72 h; in the data active = inhibition mostly above about 24%, no sharp cut-off; inactive = mostly below about 32%
NLRP3 yeast inh = NALP3 inhibition in yeast; inhibition, % at 10 µM; Yeast reconstituted NLRP3/ASC/caspase-1, beta-gal luminescence, 24 h; 0.39% of 330,000 active;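 active = inhibition of 50% or more; inactive = inhibition below 50%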
TIM10 inh = inhibits growth of TIM10 yeast strain | S. cerevisiae TIM10 strain growth, BacTiter-Glo luminescence, 24 h | inhibition, % at 10 µM | 1.4% of 330,000 active;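 active = inhibition of 40% or more at the single tested concentration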;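 note: wild-type TIM10 isogenic control strain grown at permissive 25 °C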
tim10 confirm = confirmation of TIM10 yeast growth inhibitors | shares compounds with TIM10 inh | AID 463215 | 63% of 4,600 active | inhibition, % at 10 µM | S. cerevisiae tim10 strain growth, BacTiter-Glo luminescence, 24 h;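 active = inhibition of yeast growth at or above a set limit in either of two replicates at 10 µM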; note: this counterscreen used the strain with wild-type TIM10
Large screens that a line does not name were inactive (follow-up assays come after a bar, where shown).

O=c1c2ccccc2sn1-c1ccc(F)cc1	TIM10 inh 55.3 (no result: NALP1 yeast inh) | tim10 confirm 64.5
Cc1ccnc(NS(=O)(=O)c2ccc(NC(=O)CCc3ccccc3)cc2)n1	none
Cc1cccc(OCC(O)CN2CCN(c3ccccn3)CC2)c1C (stereo not drawn)	TIM10 inh 98 | tim10 confirm inactive
Cc1ccc2nc(Cl)c3nnnn3c2c1	V-ATPase pHluor 10.0, TIM10 inh 55.3 | tim10 confirm 70.9
O=C(Oc1ccc(C(=S)N2CCOCC2)cc1Br)c1cc(Cl)ccc1Cl	TIM10 inh 47 | tim10 confirm inactive
COC(=O)/C=C1\C(=O)N(c2nc3ccc(OC)cc3s2)C(=S)N1c1ccc(F)cc1	none (no result: V-ATPase pHluor)
CCOC(=O)c1c(N)sc2c(OCC)c(Br)ccc12	TIM10 inh 41 | tim10 confirm inactive
COc1ccc(C=NNc2nc3ccccc3s2)cc1	none (no result: tim10-1 inh, tim23-1 inh, NALP1 yeast inh, NLRP3 yeast inh, TIM10 inh)
O=C(/C=C/c1cc(Br)ccc1O)c1ccco1	TIM10 inh 66 (no result: NALP1 yeast inh) | tim10 confirm 80
COc1cccc(/C=C2\N=C(c3c(-c4ccccc4)noc3C)OC2=O)c1	TIM10 inh 47.0 | tim10 confirm inactive
COc1ccc2cc3cc(C(=O)N4CCN(C5CCCCC5)CC4)oc3nc2c1	TIM10 inh 63.8 | tim10 confirm 46.0
COc1ccc(-c2nc(C#N)c(NCCc3ccccc3)o2)cc1OC	TIM10 inh 46 | tim10 confirm 41
C/C(CC1CC(COCC(C)C)OC1=O)=N\NC(N)=S (stereo not drawn)	TIM10 inh 96.4 | tim10 confirm inactive
CC1(C)CC(NC(=O)c2cccc(S(=O)(=O)N(Cc3ccccc3)c3ccccc3)c2)CC(C)(C)N1	none (no result: NALP1 yeast inh)
O=C1C2ON(c3ccccc3)C(c3ccccc3F)C2C(=O)N1c1ccccc1 (stereo not drawn)	none
COc1ccccc1-c1c(C)nn2c(N3CCC(C(N)=O)CC3)cc(C)nc12	none
Cc1ccc(S(=O)(=O)N2CCC(C(=O)N3CC(C)OC(C)C3)CC2)cc1 (stereo not drawn)	none
COC(=O)c1cccc(NC(=S)Nc2ccccc2Cl)c1	none (no result: NALP1 yeast inh)
CN(CC(=O)Nc1ccccc1C(F)(F)F)C(=O)CSc1nnc(-c2ccncc2)n1C	none (no result: NALP1 yeast inh)
CNC(=S)N/N=C/c1c(C)nn(-c2ccc(F)cc2)c1Cl	TIM10 inh 42.7 | tim10 confirm inactive
COc1ccc(-c2n[nH]c(C)c2-c2ccc(Cl)cc2)c(O)c1OC	TIM10 inh 42.2 | tim10 confirm 32.9
N/C(=N\OC(=O)c1ccccc1)c1ccncc1	none
COc1ccc(OCC(=O)Nc2nc3c(s2)CCCC3)cc1	none
O=C(Nc1ccc2nc(-c3ccc4nc[nH]c4c3)[nH]c2c1)c1cccs1	none
O=C(/C=C/c1ccc2c(c1)OCO2)c1ccc[nH]1	none
COc1ccc(CC(=O)N/N=C/c2ccc(C)s2)cc1	none (no result: NALP1 yeast inh)
CCOC(=O)c1nnn(-c2ccc([N+](=O)[O-])cc2[N+](=O)[O-])c1C	TIM10 inh 41 | tim10 confirm 37
COc1ccc(N2CCC(CNC(=S)Nc3cccc(C)c3)C2)cc1 (stereo not drawn)	none
Cc1cccc(C2=NN(c3ccccc3)[C@@H](C(=O)N3CCOC3=O)[C@@H]2c2ccccc2)c1	none (no result: NALP1 yeast inh, NLRP3 yeast inh)
CCCCCC(=O)Nc1ccc(-c2csc(N)n2)cc1	TIM10 inh 43.0 | tim10 confirm inactive
COc1cnc(-c2ccccn2)nc1Oc1cccc(Cl)c1	TIM10 inh 45.6 | tim10 confirm 49.0
CCN1C/C(=C/c2ccc(OC)c(O)c2)C(=O)/C(=C/c2ccc(OC)c(O)c2)C1	TIM10 inh 49.6 | tim10 confirm 44.8
CCN(CC)CCOC(=O)c1cccc(Br)c1	none
CCCCCCC(=O)O	none (no result: NALP1 yeast inh)
Cc1ccc([N+](=O)[O-])cc1N=Nc1c(C)[nH]n(C(N)=S)c1=O	TIM10 inh 43.2 | tim10 confirm 34.0
CCN(C[C@H]1N[C@@](C)(C(=O)OC)[C@H]2C(=O)N(Cc3ccccc3)C(=O)[C@@H]12)S(=O)(=O)c1ccc(C(C)(C)C)cc1	TIM10 inh 90 (no result: NALP1 yeast inh) | tim10 confirm inactive
COc1cc(CC(NC(C)=O)C(=O)NC2CCN(C(=O)Nc3ccccc3C)CC2)cc(OC)c1 (stereo not drawn)	none
CC(C)c1ccccc1OCCNC(=S)NC(=O)c1cccnc1	TIM10 inh 44.9 | tim10 confirm 44.2
CC(C)c1ccc(C(O)Cc2nc3ccccc3n2C)cc1 (stereo not drawn)	TIM10 inh 42.6 (no result: NALP1 yeast inh) | tim10 confirm inactive
CC(=O)Oc1oc(-c2ccccc2)nc1C=Nc1ccc(N(C)C)cc1	TIM10 inh 45 | tim10 confirm inactive
O=C(Oc1cc2oc(=O)c3c(c2cc1Cl)CCCC3)c1ccco1	TIM10 inh 50.7 (no result: NALP1 yeast inh) | tim10 confirm 32.2
CCCn1c(N)c(C(=O)CN(C)CC(=O)Nc2ccccc2C(F)(F)F)c(=O)[nH]c1=O	none (no result: NALP1 yeast inh)
COc1cccc(C2NC(=O)c3ccccc3O2)c1OCc1ccccc1F (stereo not drawn)	TIM10 inh 43 | tim10 confirm inactive
COC(=O)c1cccc(NC(=O)NC23CC4CC(CC(C4)C2)C3)c1	TIM10 inh 48 | tim10 confirm 38
O=C(Nc1ccc(OC(F)(F)F)cc1)NC1CCC(Oc2ccc(C(=O)O)cc2)CC1 (stereo not drawn)	none (no result: NALP1 yeast inh)
Cn1ccs/c1=N\C(=O)Nc1cccc(C(F)(F)F)c1	none
N#C/C(C(=O)c1ccccc1)=C1/SC=C(N)N1c1ccccc1	none (no result: V-ATPase pHluor, tim10-1 inh, tim23-1 inh, NLRP3 yeast inh, TIM10 inh)
O=C(NC12CC3CC(CC(C3)C1)C2)N(Cc1ccccc1)Cc1ccncc1	TIM10 inh 44.0 | tim10 confirm 32.0
NS(=O)(=O)c1ccc(CCNC(=O)COC(=O)C2COc3ccccc3O2)cc1 (stereo not drawn)	none (no result: NALP1 yeast inh)
COc1ccc(C(=O)Cn2c(C(C)=O)nc3ccccc32)cc1	none (no result: tim10-1 inh, tim23-1 inh, NALP1 yeast inh, NLRP3 yeast inh, TIM10 inh)
CCOc1ccc(S(=O)(=O)Nc2cccc(Cl)c2)cc1	TIM10 inh 48.7 (no result: NALP1 yeast inh) | tim10 confirm 42.7
Cc1ccc2[nH]c(C)c(/C=N/Nc3nc4ccccc4s3)c2c1	TIM10 inh 42 | tim10 confirm 59
CC(=O)NNC(=O)c1[nH]c2ccc(Br)cc2c1-c1ccccc1	none
CN(C)c1ccc(C(=O)C=Cc2ccc([N+](=O)[O-])cc2)cc1	none (no result: tim10-1 inh, tim23-1 inh, NALP1 yeast inh, NLRP3 yeast inh, TIM10 inh)
Cc1ccc(O)c(C(=O)/C=C/c2ccc3c(c2)OCCCO3)c1	TIM10 inh 48.9 | tim10 confirm 55.7
COc1ccc(C(CNC(=O)c2cccc(S(=O)(=O)NCc3ccccc3)c2)N2CCOCC2)cc1 (stereo not drawn)	none (no result: NALP1 yeast inh)
CSc1nc(NCc2ccco2)c2ccccc2n1	TIM10 inh 40 | tim10 confirm inactive
COc1ccc(CCNc2oc(COc3ccccc3F)nc2C#N)cc1OC	none
O=c1c2ccc(F)cc2sn1-c1ccccc1	none (no result: tim10-1 inh, tim23-1 inh, NALP1 yeast inh, NLRP3 yeast inh, TIM10 inh)
